Data from PubChem BioAssay AID1159580 (chemical genetic matrix, 2015).
Where “and” joins values, the source holds several entries; their conditions need not be identical. Equal entries are not always repeated. Screen size: about 5,500 compounds; about 2,000 (36%) were called active. Not shown: some 18% with an inconclusive outcome. Rule as the data show it: active = normalized growth mostly below about 0.91 (no sharp cut-off); inconclusive = no clear call, values can overlap the other calls; inactive = mostly above about 0.92. The list shows a part of the results.

Experiment: chemical genetic growth profiling, strain panel (AID 1159580);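 also: tested at 20 µM; growth read once vehicle control cultures reached saturation at 30 °C; 1 = growth at the plate median or of vehicle wells; lower values mean less growth of the strain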
Conditions: growth OD
[1] = S. cerevisiae deletion strains, locus YAL013W, strain DEP1, stronger effect = lower value
[2] = S. cerevisiae deletion strains, locus YBR229C, strain ROT2, stronger effect = lower value
[3] = S. cerevisiae deletion strains, locus YDL101C, strain DUN1, stronger effect = lower value
[4] = S. cerevisiae deletion strains, locus YDR150W, strain NUM1, stronger effect = lower value
[5] = S. cerevisiae deletion strains, locus YEL061C, strain CIN8, stronger effect = lower value
[6] = S. cerevisiae deletion strains, locus YGR078C, strain PAC10, stronger effect = lower value
[7] = S. cerevisiae deletion strains, locus YHR030C, strain SLT2, stronger effect = lower value
[8] = S. cerevisiae deletion strains, locus YHR087W, strain rtc3, stronger effect = lower value
[9] = S. cerevisiae deletion strains, locus YJL187C, strain SWE1, stronger effect = lower value
[10] = S. cerevisiae deletion strains, locus YJR043C, strain POL32, stronger effect = lower value
[11] = S. cerevisiae deletion strains, locus YJR075W, strain HOC1, stronger effect = lower value
[12] = S. cerevisiae deletion strains, locus YLR039C, strain RIC1, stronger effect = lower value
[13] = S. cerevisiae deletion strains, locus YLR058C, strain SHM2 (second series), stronger effect = lower value
[14] = S. cerevisiae deletion strains, locus YLR085C, strain ARP6, stronger effect = lower value
[15] = S. cerevisiae deletion strains, locus YLR262C, strain YPT6, stronger effect = lower value
[16] = S. cerevisiae deletion strains, locus YML094W, strain GIM5, stronger effect = lower value
[17] = S. cerevisiae deletion strains, locus YMR219W, strain ESC1, stronger effect = lower value
[18] = S. cerevisiae deletion strains, locus YMR263W, strain SAP30, stronger effect = lower value
[19] = S. cerevisiae deletion strains, locus YNL153C, strain GIM3, stronger effect = lower value
[20] = S. cerevisiae deletion strains, locus YNL298W, strain CLA4 (second series), stronger effect = lower value
[21] = S. cerevisiae deletion strains, locus YNL322C, strain KRE1, stronger effect = lower value
[22] = S. cerevisiae deletion strains, locus YNR030W, strain Alg12, stronger effect = lower value
[23] = S. cerevisiae deletion strains, locus YPL055C, strain LGE1, stronger effect = lower value
[24] = S. cerevisiae deletion strains, locus YPL241C, strain CIN2, stronger effect = lower value
[25] = S. cerevisiae deletion strains, locus YPR135W, strain CTF4, stronger effect = lower value
[26] = S. cerevisiae strains, strain wild type, stronger effect = lower value
[27] = S. cerevisiae deletion strains, locus YGR229C, strain SMI1, stronger effect = lower value
[28] = S. cerevisiae deletion strains, locus YMR307W, strain GAS1, stronger effect = lower value
[29] = S. cerevisiae deletion strains, locus YDL134C, strain PPH21, stronger effect = lower value

Measured: normalized growth

COc1cccc(NC(=S)NCc2ccco2)c1
inactive: [1] 0.979 | [2] 0.99 | [3] 1.03 | [4] 1.04 | [5] 0.979 | [6] 1.01 | [7] 0.88 | [8] 0.977 | [9] 0.984 | [10] 1.01 | [11] 1 | [12] 0.976 | [13] 0.984 | [14] 0.884 | [15] 0.97 | [16] 0.963 | [17] 0.992 | [18] 1.04 | [19] 1 | [20] 1.01 | [21] 0.994 | [22] 0.986 | [23] 0.976 | [24] 0.97 | [25] 0.956 | [26] 0.996

S=C(NCc1ccco1)Nc1ccc(Oc2ccc(Cl)cc2)cc1
0.247 (active) and 1.07 (inactive): [7]
active: [2] 0.868 | [5] 0.723 | [6] 0.915 | [9] 0.923 | [12] 0.41 | [14] 0.355 | [15] 0.463 | [16] 0.703 | [18] 0.85 | [28] 0.364 | S. cerevisiae deletion strains, locus YNL128W, strain TEP1, stronger effect = lower value 0.887 | [20] 0.652 | [22] 0.544 | [23] 0.641 | [24] 0.361 | S. cerevisiae deletion strains, locus YPL256C, strain CLN2, stronger effect = lower value 1.27 [resistant] | [25] 0.505 | [26] 0.883
inactive: [1] 0.937 | [3] 0.933 | [4] 0.863 | S. cerevisiae deletion strains, locus YGR052W, strain FMP48, stronger effect = lower value 1.04 | [27] 0.987 | S. cerevisiae deletion strains, locus YHR079C, strain IRE1, stronger effect = lower value 1.07 | S. cerevisiae deletion strains, locus YHR082C, strain KSP1, stronger effect = lower value 1.14 | [8] 0.919 | S. cerevisiae deletion strains, locus YJL095W, strain BCK1, stronger effect = lower value 0.948 | [10] 0.926 | S. cerevisiae deletion strains, locus YJR066W, strain TOR1, stronger effect = lower value 1.13 | [11] 0.95 | S. cerevisiae deletion strains, locus YKL171W, strain NNK1, stronger effect = lower value 1.06 | S. cerevisiae deletion strains, locus YKL203C, strain TOR2, stronger effect = lower value 1.04 | [13] 0.979 | S. cerevisiae deletion strains, locus YLR113W, strain HOG1, stronger effect = lower value 1.11 | [17] 0.97 | [19] 0.936 | S. cerevisiae deletion strains, locus YNL183C, strain NPR1, stronger effect = lower value 1.04 | S. cerevisiae deletion strains, locus YNL207W, strain RIO2, stronger effect = lower value 1.02 | [21] 0.998 | S. cerevisiae deletion strains, locus YOR119C, strain RIO1, stronger effect = lower value 1 | S. cerevisiae deletion strains, locus YOR231W, strain MKK1, stronger effect = lower value 0.944

CCC(=O)Oc1ccc(NC(=S)NCCCO)cc1
inactive: [1] 1 | [2] 1 | [3] 0.998 | [29] 0.992 | [4] 1 | [5] 1.01 | [6] 1 | [27] 1 | [7] 1.05 | [8] 0.999 | [9] 1 | [10] 1 | [11] 1.01 | [12] 0.996 | [13] 1 | [14] 1.04 | [15] 1 | [16] 1.04 | [17] 1 | [18] 1.01 | [28] 1.04 | [19] 1.01 | [20] 1.01 | [21] 1.01 | [22] 1.02 | S. cerevisiae deletion strains, locus YOL006C, strain TOP1, stronger effect = lower value 1.01 | [23] 1.01 | [24] 1.04 | [25] 1.22 | [26] 0.993

CCN(C(=S)Nc1ccc(OC)cc1)c1ccccc1
inactive: [1] 1 | [2] 1.02 | [3] 1.01 | [29] 1.01 | [4] 0.917 | [5] 1 | [6] 0.989 | [7] 1.12 | [8] 1.01 | [9] 1.01 | [10] 1.01 | [11] 1 | S. cerevisiae deletion strains, locus YKL190W, strain CNB1, stronger effect = lower value 1.02 | [12] 0.921 | [13] 1.03 | [14] 0.976 | [15] 0.985 | [16] 1 | [17] 1.02 | [18] 1.01 | [19] 0.988 | [20] 0.99 | [21] 1.02 | [22] 0.992 | [23] 0.89 | [24] 0.999 | [25] 0.884
